Laboratory results taken from PubChem BioAssay.
Active and inactive are the calls of the source.

What was measured:
Albumin (Bos taurus) = Albumin (Bos taurus) (UniProt P02769); experiment: compounds binding labelled BSA control protein – biochemical, small-molecule microarray, Alexa647 label, 635/667 nm fluorescence, artefact control for SMM control protein annotation, profiling panel (AID 1118); details: BSA-A647 binding, fluorescence 635 nm, higher = more signal;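 further: score merges 667 nm emission intensity and signal-to-noise per printed compound spot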
[1] = probe aXIP binding to arrayed compounds – biochemical, NeuroSMM set, 635/667 nm fluorescence, primary screen (AID 1119); details: small-molecule microarray, higher = more signal, called active from +8 up or from −8 down;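 further: probe is the protein aXip251-270 applied at 1 µg/mL to compound-printed slides; binding of probe to printed compounds measured as 667 nm fluorescence plus signal to noise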
[2] = probe aNOTCH3 binding on compound microarray – biochemical, small-molecule microarray, 635/667 nm fluorescence, primary screen (AID 1120); details: higher = more signal;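 further: probe is a biotin-tagged antibody raised against NOTCH3 rather than NOTCH3 protein; score merges spot fluorescence near 667 nm with spot signal to noise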
[3] = probe aNOTCH2 binding on compound microarray – biochemical, small-molecule microarray, 635/667 nm fluorescence, primary screen (AID 1121); details: higher = more signal;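 further: score merges feature fluorescence read at 667 nm with its signal to noise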
[4] = biological target: Carbonic anhydrase 2 (Homo sapiens) (UniProt P00918); experiment: compounds binding carbonic anhydrase 2 – biochemical, small-molecule microarray, Alexa647-labelled CAII, profiling panel (AID 1122); details: CAII-A647 binding fluorescence, higher = more signal
[5] = COS7 lysate on small-molecule microarray, probe aHis, 635 nm (AID 1123); details: COS7 cell lysate, fluorescence, higher = more signal;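 further: z-score combines 667nm fluorescence intensity with signal-to-noise per printed compound spot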
[6] = probe aLAP1 signal on lysate-treated microarray – cell lysate, small-molecule microarray, COS7 lysate, primary screen (AID 1124); details: probe aLAP1, fluorescence, higher = more signal;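 further: lysate comes from COS7 cells expressing LAP1 and is applied at 0.3 µg/mL; score merges spot fluorescence near 667 nm with signal-to-noise over triplicate slides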
Sam68 (KHDRBS1) = experiment: compounds binding KHDRBS1 protein – biochemical, small-molecule microarray, 635 nm fluorescence, primary screen (AID 1125); details: higher = more signal;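 further: score merges 667 nm channel intensity with signal to noise over triplicate slides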
[7] = tested on: Chordin-like protein 2 (CHRDL2); experiment: compounds binding chordin-like 2 – biochemical, small-molecule microarray, 635 nm fluorescence, primary screen (AID 1126); details: fluorescence 635 nm, higher = more signal;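 further: printed compound slides probed with Chrdl2 protein at 4 µg/mL for 1 h at 4 C; score merges 667 nm emission intensity with signal to noise over three replicate slides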
[8] = biological target: Concanavalin-A (Canavalia ensiformis) (UniProt P02866); experiment: compounds binding concanavalin A lectin – biochemical, small-molecule microarray, Alexa647 label, 635 nm, artefact control for SMM control protein annotation, primary screen (AID 1127); details: ConA-A647 binding fluorescence, higher = more signal;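 further: z combines 667 nm emission intensity with signal-to-noise across three replicate slides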
Chain of Concanavalin-A (Canavalia ensiformis) (P02866 whole entry, looked up): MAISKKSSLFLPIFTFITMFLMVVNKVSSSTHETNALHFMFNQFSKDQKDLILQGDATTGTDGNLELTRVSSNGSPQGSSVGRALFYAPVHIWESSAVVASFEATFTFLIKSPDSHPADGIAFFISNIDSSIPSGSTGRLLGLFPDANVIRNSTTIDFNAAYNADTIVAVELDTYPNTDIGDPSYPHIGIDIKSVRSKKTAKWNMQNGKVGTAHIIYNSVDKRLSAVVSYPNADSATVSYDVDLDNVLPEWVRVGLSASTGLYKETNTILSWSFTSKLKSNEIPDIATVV

Chain of Albumin (Bos taurus) (P02769 whole entry, looked up): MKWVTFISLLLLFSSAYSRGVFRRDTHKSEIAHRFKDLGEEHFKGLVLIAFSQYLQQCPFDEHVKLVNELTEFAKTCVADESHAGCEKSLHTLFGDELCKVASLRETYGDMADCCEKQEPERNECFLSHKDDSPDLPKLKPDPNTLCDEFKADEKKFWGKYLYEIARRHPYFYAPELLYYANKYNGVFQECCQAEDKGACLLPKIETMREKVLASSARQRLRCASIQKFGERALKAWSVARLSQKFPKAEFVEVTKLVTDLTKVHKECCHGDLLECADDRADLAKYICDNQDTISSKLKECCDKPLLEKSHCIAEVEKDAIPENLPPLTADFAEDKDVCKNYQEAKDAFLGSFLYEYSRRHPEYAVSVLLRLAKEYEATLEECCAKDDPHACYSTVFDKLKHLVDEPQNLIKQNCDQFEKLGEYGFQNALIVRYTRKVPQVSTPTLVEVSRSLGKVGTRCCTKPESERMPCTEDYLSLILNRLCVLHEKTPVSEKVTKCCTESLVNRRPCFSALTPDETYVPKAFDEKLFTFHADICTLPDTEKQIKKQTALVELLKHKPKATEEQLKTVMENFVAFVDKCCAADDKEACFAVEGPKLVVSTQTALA

Row | Compound | composite z-score (Albumin (Bos taurus)) | composite Z-score [1] | composite z-score [2] | composite z-score [3] | composite z-score [4] | composite z-score [5] | composite z-score [6] | composite z-score (Sam68 (KHDRBS1)) | composite z-score [7] | composite z-score [8]
1 | COC(=O)[C@@]1(Cc2ccccc2)[C@H]2c3cc(C(=O)N(C)C)n(CCc4c[nH]c5ccc(O)cc45)c3C[C@H]2CN1C(=O)c1ccccc1 | 1.01 | 0.492 (inactive) | 0.238 | 0.153 | 0.858 | 2.15 | 1.29 | 0.878 | -0.676 | 0.0221
2 | COc1ccc(C(=O)Nc2cccc(CN3C(=O)[C@]4(O[C@H](CCn5cc(CCO)nn5)[C@@H]([Si](C)(C)c5ccc(OC)cc5)[C@@H]4C)c4ccccc43)c2)cc1 | 0.196 | 0.165 (inactive) | 0.0066 | -0.0142 | 0.43 | 0.98 | -0.0719 | 1.1 | 0.306 | 0.692
3 | Cc1ccc(S[C@]2(C(=O)O)CC(=O)N(C(C)C)[C@@H]2c2ccc(CO)cc2)cc1 | 0.07 | 0.264 (inactive) | -0.139 | -0.107 | 0.648 | -0.216 | 1.14 | 0.462 | -0.215 | 0.394
4 | CC(C)CCC[C@@H](C)[C@H]1CC[C@@]2(C)C3=C(CC[C@]12C)[C@@]1(C)CC[C@H](OC(=O)c2ccc(C(F)(F)F)nc2)C(C)(C)C1CC3 (stereo not given in full) | 0.326 | -0.0967 (inactive) | -0.111 | -0.17 | -0.0684 | 0.493 | 0.0819 | 0.42 | 0.827 | 0.311
5 | COc1ccc([Si](C)(C)[C@H]2[C@H](CCn3cc([C@H](O)c4ccccc4)nn3)O[C@@]3(C(=O)N(C)c4ccccc43)[C@@H]2C)cc1 | 0.179 | 0.235 (inactive) | -0.0057 | -0.0485 | 0.509 | 0.476 | -0.116 | 0.106 | -0.544 | -0.454
6 | COCCOC(=O)N1C(=O)[C@@]2(c3ccccc31)[C@H](C(=O)N1CCCCCCC1)[C@H]1C(=O)O[C@H](c3ccccc3)[C@H](c3ccccc3)N1[C@@H]2c1ccc(OCCO)cc1 | 0.445 | 10.1 (active) | 2.33 | 1.21 | 1.09 | 5.19 | 1.31 | 1.32 | 1.68 | 1.28
7 | O=C(CS)NCCCCCNC(=O)[C@@H]1C[C@@H]2C(=O)NCC(=O)N2[C@@H]1c1ccc(O)cc1 | -0.911 | 2 (inactive) | -0.189 | -0.213 | 0.552 | 0.559 | 0.144 | 0.692 | 0.616 | 0.53
8 | COCCOC(=O)N1C(=O)[C@@]2(c3cc(C#CC4(O)CCCCCC4)ccc31)[C@H](C(=O)Nc1nc3ccccc3s1)[C@H]1C(=O)O[C@H](c3ccccc3)[C@H](c3ccccc3)N1[C@@H]2c1ccc(OCCO)cc1 | 0.345 | -0.245 (inactive) | 0.246 | -0.0009 | 0.503 | 0.541 | 0.324 | 1.3 | 0.637 | 1.1
9 | CN(C)CCCCNC(=O)[C@@H]1C[C@@H]2C(=O)N[C@@H](CCCCN)C(=O)N2[C@@H]1c1ccc(O)cc1 | -0.153 | 0.237 (inactive) | -0.0613 | -0.0241 | -0.0397 | 1.7 | 0.0496 | 0.239 | 0.965 | 1.19
10 | CCCCC(=C=CC[C@H](O)c1cccc(OCCO)c1)C[C@H](O)c1ccccn1 | 0.424 | 0.152 (inactive) | -0.0014 | -0.153 | 0.693 | -0.0434 | -0.165 | -0.15 | 0.23 | 0.503
11 | [N-]=[N+]=NCc1ccccc1C[C@@]1(C(=O)NCC(O)CO)N=C(c2ccc(OCCCO)cc2)O[C@@H]1c1ccccc1 (stereo not given in full) | 0.992 | -0.191 (inactive) | -0.0077 | 0.0996 | 0.432 | 2.82 | -0.177 | 0.331 | -0.247 | -1.11
12 | C=CC[C@]1(C(=O)N2CCOCC2)N=C(c2ccc(OCCCO)cc2)O[C@H]1c1ccccc1N=[N+]=[N-] | 0.561 | 0.193 (inactive) | 0.298 | -0.0896 | 0.751 | 2.77 | 0.647 | 1.29 | -0.521 | 1.09
13 | C=CCC(OC(C)=O)[C@@H]1[C@@H](N(Cc2cc3ccccc3o2)C(=O)Cc2ccc(OC)cc2)c2cc(OCCCO)ccc2N1C(=O)c1ccc2ccccc2c1 (stereo not given in full) | 0.234 | 0.39 (inactive) | -0.0485 | -0.0652 | 0.386 | 0.13 | 0.16 | -0.427 | -0.257 | -0.439
14 | O=C1O[C@H](c2ccccc2)[C@H](c2ccccc2)N2[C@H]1[C@@H](C(=O)NC[C@H](O)c1ccccc1)[C@]1(C(=O)Nc3ccc(C#CC4=CCCCC4)cc31)[C@H]2c1ccccc1OCCO | 0.395 | 0.0371 (inactive) | 0.0527 | -0.0614 | 0.343 | 1.32 | 0.522 | 1.32 | -0.0358 | 0.978
15 | CCOC(=O)[C@H]1C/C=C/C[C@H](C(=O)OCC)C(=O)O[C@H]2[C@@H](OC)O[C@H](CO)[C@@H](OC(=O)c3ccc(Br)cc3)[C@@H]2OC1=O | 0.184 | 0.38 (inactive) | 0.037 | -0.0956 | 0.397 | 0.306 | 0.435 | -0.0942 | 0.406 | 0.205
16 | C=C(CCCC)C(=O)CC[C@@H](OC(C)=O)c1ccc(CO)o1 | -0.855 | -0.666 (inactive) | -0.0581 | -0.108 | 0.645 | 0.423 | -0.0353 | 0.628 | 0.869 | 0.0313
17 | COC(=O)[C@H](Cc1ccccc1)N[C@H](/C=C/C1CC1)[C@@H](O)Cc1ccccc1 | -0.115 | 0.448 (inactive) | 0.392 | -0.193 | -0.36 | 0.369 | -0.309 | -0.56 | -0.318 | -0.811
18 | O=C(O)[C@H]1C[C@H]2C(=O)N3CCC[C@H]3C(=O)N2[C@H]1c1ccc(O)cc1 | -2.04 | 0.0047 (inactive) | -0.368 | -0.176 | 0.545 | 0.193 | 0.107 | -0.132 | -1.49 | 0.298
19 | COC(=O)c1c(CC[C@@H](CO)NC(=O)NCCc2c[nH]c3ccccc23)oc(C(=O)Cc2ccccc2)c1C(=O)OC | 0.0018 | -0.326 (inactive) | 0.0842 | -0.14 | 0.112 | 0.452 | -0.161 | 0.583 | 0.149 | 0.467
20 | NCCCCCCNC(=O)[C@H]1C[C@H]2C(=O)N[C@@H](Cc3ccccc3)C(=O)N2[C@H]1c1cccc(OCCO)c1 | 0.845 | -0.336 (inactive) | 0.0657 | -0.0712 | 0.788 | 0.446 | 0.464 | 0.58 | -0.431 | 1.03
21 | OCC1C=C(/C=C/c2ccccc2)CN1Cc1ccccc1Br (stereo not given) | 0.718 | 0.466 (inactive) | 0.0694 | -0.0877 | 0.287 | 0.672 | -0.0831 | 1.01 | 0.402 | 0.94
22 | COC(=O)C[C@H]1O[C@@H](CCc2ccccc2)[C@@H](C)[C@@H]1[Si](C)(C)c1ccc(OC)cc1 | -0.932 | 0.611 (inactive) | -0.268 | -0.154 | -0.394 | -0.308 | 0.314 | -1.1 | 0.323 | -0.615
23 | CCOC(=O)C1=C[C@@H](C(C)C)N(S(=O)(=O)c2ccc(C)cc2)[C@H]1c1ccccc1F | 0.81 | 0.594 (inactive) | 0.0576 | -0.0877 | 0.62 | 1.66 | -0.144 | 1.31 | -0.333 | 1.17
24 | CC(=O)n1cc(C(O)C2C=CC3C(=O)NC(=O)C3N2Nc2ccccn2)c2ccccc21 (stereo not given) | 0.281 | -0.0662 (inactive) | -0.116 | -0.176 | 0.817 | 0.688 | 0.248 | 0.0906 | 0.549 | 0.551
25 | C#CCN(C/C=C/c1ccccc1)[C@H](CO)c1ccccc1 | -0.287 | -0.014 (inactive) | -0.274 | -0.196 | 0.0571 | -0.128 | -0.0886 | -0.142 | -0.0231 | -0.159
26 | CCOC(=O)C[C@H]1[C@H](OC(=O)c2ccc(-c3ccccc3)cc2)[C@@H](NC(=O)c2ccccc2)c2cc(OCCCO)ccc2N1C(=O)Cc1ccc(OC)cc1 | 0.372 | -0.316 (inactive) | -0.0077 | -0.0664 | -0.0275 | 0.368 | 0.311 | -0.254 | -0.399 | -0.769
27 | [N-]=[N+]=Nc1ccccc1[C@H]1OC(c2ccc(OCCCO)cc2)=N[C@@]1(Cc1ccccc1)C(=O)N1CCOCC1 | 1.05 | 1.39 (inactive) | 0.223 | 0.132 | 0.523 | 2.89 | 1.09 | 1.29 | 0.311 | 1.14
28 | O=C1NC(=O)C2C1C=CC(C(O)C=Cc1ccc([N+](=O)[O-])cc1)N2Nc1ccc(Cl)cc1Cl (stereo not given) | 0.89 | 0.541 (inactive) | 0.405 | 0.39 | 0.76 | 2.07 | 1.01 | 0.756 | 0.397 | 0.76
29 | Cc1ccc(S[C@]2(C(=O)O)CC(=O)N(Cc3ccccc3C(F)(F)F)[C@@H]2c2ccc(CO)cc2I)cc1 | 0.426 | 0.286 (inactive) | -0.0716 | 0.0477 | 0.502 | 1.74 | 1.51 | 0.406 | -0.673 | -0.0929
30 | O=C1C2C=CC(C(O)c3ccc(-c4ccccc4)s3)N(Nc3ccccc3)C2C(=O)N1c1ccccc1 (stereo not given) | 0.931 | -0.375 (inactive) | 0.24 | 0.0554 | 0.591 | 2.82 | 0.103 | 1.31 | 0.0135 | 0.963
